Assay results published in PubChem BioAssay.
The source made the active and inactive calls.

How the values were obtained:
Albumin (Bos taurus) = Albumin (Bos taurus) (UniProt P02769); assay: compounds binding labelled BSA control protein – biochemical, small-molecule microarray, Alexa647 label, 635/667 nm fluorescence, artefact control for SMM control protein annotation, profiling panel (AID 1118); settings: BSA-A647 binding, fluorescence 635 nm, higher = more signal;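 also: score merges 667 nm emission intensity and signal-to-noise per printed compound spot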
[1] = probe aXIP binding to arrayed compounds – biochemical, NeuroSMM set, 635/667 nm fluorescence, primary screen (AID 1119); settings: small-molecule microarray, higher = more signal, called active from +8 up or from −8 down;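 also: probe is the protein aXip251-270 applied at 1 µg/mL to compound-printed slides; binding of probe to printed compounds measured as 667 nm fluorescence plus signal to noise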
[2] = probe aNOTCH3 binding on compound microarray – biochemical, small-molecule microarray, 635/667 nm fluorescence, primary screen (AID 1120); settings: higher = more signal;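 also: probe is a biotin-tagged antibody raised against NOTCH3 rather than NOTCH3 protein; score merges spot fluorescence near 667 nm with spot signal to noise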
[3] = probe aNOTCH2 binding on compound microarray – biochemical, small-molecule microarray, 635/667 nm fluorescence, primary screen (AID 1121); settings: higher = more signal;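 also: score merges feature fluorescence read at 667 nm with its signal to noise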
[4] = molecular target: Carbonic anhydrase 2 (Homo sapiens) (UniProt P00918); assay: compounds binding carbonic anhydrase 2 – biochemical, small-molecule microarray, Alexa647-labelled CAII, profiling panel (AID 1122); settings: CAII-A647 binding fluorescence, higher = more signal
[5] = COS7 lysate on small-molecule microarray, probe aHis, 635 nm (AID 1123); settings: COS7 cell lysate, fluorescence, higher = more signal;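 also: z-score combines 667nm fluorescence intensity with signal-to-noise per printed compound spot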
[6] = probe aLAP1 signal on lysate-treated microarray – cell lysate, small-molecule microarray, COS7 lysate, primary screen (AID 1124); settings: probe aLAP1, fluorescence, higher = more signal;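 also: lysate comes from COS7 cells expressing LAP1 and is applied at 0.3 µg/mL; score merges spot fluorescence near 667 nm with signal-to-noise over triplicate slides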
Sam68 (KHDRBS1) = assay: compounds binding KHDRBS1 protein – biochemical, small-molecule microarray, 635 nm fluorescence, primary screen (AID 1125); settings: higher = more signal;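 also: score merges 667 nm channel intensity with signal to noise over triplicate slides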
[7] = test system: Chordin-like protein 2 (CHRDL2); assay: compounds binding chordin-like 2 – biochemical, small-molecule microarray, 635 nm fluorescence, primary screen (AID 1126); settings: fluorescence 635 nm, higher = more signal;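 also: printed compound slides probed with Chrdl2 protein at 4 µg/mL for 1 h at 4 C; score merges 667 nm emission intensity with signal to noise over three replicate slides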
[8] = molecular target: Concanavalin-A (Canavalia ensiformis) (UniProt P02866); assay: compounds binding concanavalin A lectin – biochemical, small-molecule microarray, Alexa647 label, 635 nm, artefact control for SMM control protein annotation, primary screen (AID 1127); settings: ConA-A647 binding fluorescence, higher = more signal;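 also: z combines 667 nm emission intensity with signal-to-noise across three replicate slides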
Chain of Concanavalin-A (Canavalia ensiformis) (P02866 whole entry, looked up): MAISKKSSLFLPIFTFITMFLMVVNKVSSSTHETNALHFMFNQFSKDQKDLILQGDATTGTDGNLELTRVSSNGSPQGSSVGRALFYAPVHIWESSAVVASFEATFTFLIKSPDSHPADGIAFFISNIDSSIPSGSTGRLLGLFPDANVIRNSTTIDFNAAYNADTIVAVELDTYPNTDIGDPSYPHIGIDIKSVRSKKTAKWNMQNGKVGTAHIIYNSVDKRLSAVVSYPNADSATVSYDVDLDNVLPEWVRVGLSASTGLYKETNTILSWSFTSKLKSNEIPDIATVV

Chain of Albumin (Bos taurus) (P02769 whole entry, looked up): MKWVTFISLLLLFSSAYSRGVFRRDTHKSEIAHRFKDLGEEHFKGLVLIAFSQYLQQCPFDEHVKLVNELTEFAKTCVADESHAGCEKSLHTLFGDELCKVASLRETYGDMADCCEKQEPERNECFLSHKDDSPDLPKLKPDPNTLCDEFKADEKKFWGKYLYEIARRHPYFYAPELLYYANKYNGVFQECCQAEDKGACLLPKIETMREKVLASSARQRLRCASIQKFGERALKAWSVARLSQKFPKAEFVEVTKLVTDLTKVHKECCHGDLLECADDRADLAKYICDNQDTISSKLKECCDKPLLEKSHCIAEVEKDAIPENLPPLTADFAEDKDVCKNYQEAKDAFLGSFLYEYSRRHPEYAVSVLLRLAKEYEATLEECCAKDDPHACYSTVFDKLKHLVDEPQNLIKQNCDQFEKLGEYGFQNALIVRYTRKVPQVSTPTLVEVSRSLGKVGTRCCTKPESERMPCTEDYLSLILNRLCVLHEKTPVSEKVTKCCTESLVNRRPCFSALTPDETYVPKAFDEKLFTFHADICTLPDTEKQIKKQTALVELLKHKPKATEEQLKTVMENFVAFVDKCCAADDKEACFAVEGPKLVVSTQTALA

Row | SMILES | composite z-score (Albumin (Bos taurus)) | composite Z-score [1] | composite z-score [2] | composite z-score [3] | composite z-score [4] | composite z-score [5] | composite z-score [6] | composite z-score (Sam68 (KHDRBS1)) | composite z-score [7] | composite z-score [8]
1 | COC(=O)[C@@]1(Cc2ccc(F)cc2)[C@H]2c3cc(C(=O)N(C)C)n(CCN4CCOCC4)c3C[C@H]2CN1C(=O)c1ccccc1 | 0.851 | -0.34 (inactive) | 0.296 | 0.739 | 0.39 | 2.08 | 0.0192 | -0.0247 | -0.361 | 0.618
2 | [N-]=[N+]=NCc1ccccc1[C@@H]1OC(c2ccc(OCCCO)cc2)=N[C@]1(Cc1ccccc1)C(=O)NCc1ccccc1 | 0.937 | -0.04 (inactive) | 0.0774 | -0.0349 | 0.782 | 2.99 | 0.388 | 0.826 | -0.691 | 1.08
3 | O=C1O[C@@H](c2ccccc2)[C@@H](c2ccccc2)N2[C@@H](c3ccc(OCCO)cc3)[C@]3(C(=O)Nc4ccc(C#CCCO)cc43)[C@@H](C(=O)Nc3nc4ccccc4s3)[C@H]12 | 0.844 | 1.09 (inactive) | 0.289 | -0.148 | 0.458 | 1.48 | 0.426 | 1.3 | 0.324 | 1.09
4 | COc1cc2c(cc1O)C(c1ccc(CN3CCCC3)cc1)N(Cc1ccc([N+](=O)[O-])o1)CC2 (stereo not given) | 0.847 | 0.27 (inactive) | 0.0469 | -0.0959 | 0.91 | 0.542 | 0.774 | -0.768 | -0.881 | 0.387
5 | C#CCN=C(N)N | -0.0077 | 0.322 (inactive) | 0.0276 | -0.0403 | 0.41 | 0.121 | 0.118 | 0.754 | 0.437 | 0.604
6 | CCCCCCc1nc(-c2ccc(OC)nc2)cc2c1[Si](C(C)C)(C(C)C)OC2 | -0.361 | 0.582 (inactive) | -0.0858 | -0.104 | 0.445 | -0.689 | -0.293 | -0.299 | -0.0659 | 0.502
7 | O=C(NCCO)C1=C[C@H](Oc2ccccc2I)[C@@H](O)[C@H](NCc2ccc(F)cc2)C1 | -1.89 | -0.48 (inactive) | -0.161 | -0.14 | -0.934 | -0.809 | 1 | -0.285 | -0.0242 | -1.83
8 | CC(C)N1CC=CC23O[C@@H]4C=CCCOC(=O)C4[C@H]2C(=O)N(CCCCCO)[C@@H]3C1=O (stereo not given in full) | 0.62 | 0.23 (inactive) | -0.214 | -0.153 | 0.853 | 0.19 | 0.543 | -0.411 | -0.654 | 0.878
9 | O=C1N(Cc2ccccc2)c2ccccc2[C@H]2OC(c3ccc(OCCCO)cc3)=N[C@@]12Cc1ccccc1 | -0.465 | 1.19 (inactive) | 0.0271 | -0.131 | 0.606 | 2.42 | 1.1 | 1.3 | 0.41 | 1.06
10 | C=C(CCCC)C(=O)CC[C@H](OC(C)=O)c1ccccc1OCCO | 0.326 | 0.7 (inactive) | 0.156 | -0.0242 | 0.113 | 0.0794 | 0.277 | 0.368 | 0.544 | -0.0099
11 | CC(C)C[C@@H]1NC(=O)[C@@H]2C[C@H](C(=O)NCCCC[N+](C)(C)C)[C@H](c3ccc(O)cc3)N2C1=O | -0.857 | 0.541 (inactive) | -0.0866 | -0.153 | 0.705 | 0.83 | 0.678 | 1.09 | 1.37 | 1.02
12 | CC(C)[Si](C#CCCCC#N)(O[C@H](c1ccccc1)c1cn([C@H](C)c2ccccc2)nn1)C(C)C | 0.221 | -0.0102 (inactive) | 0.0357 | -0.0405 | 0.506 | 0.879 | 0.0714 | 1.24 | 0.293 | 0.444
13 | O=C1C2C=CC(C(O)c3cccs3)N(Nc3ccccc3)C2C(=O)N1c1ccccc1 (stereo not given) | 0.21 | 0.353 (inactive) | 0.0864 | -0.0731 | 0.787 | -0.0142 | -0.646 | -0.0232 | 0.568 | 0.0148
14 | C=CCC(OC(C)=O)[C@@H]1[C@@H](N(Cc2ccc(-c3cccc(C(F)(F)F)c3)o2)C(=O)Cc2ccc(F)cc2)c2cc(OCCCO)ccc2N1C(=O)c1ccc2ccccc2n1 (stereo not given in full) | 0.671 | 0.272 (inactive) | 0.228 | -0.0664 | -0.0261 | 0.27 | -0.0949 | 0.388 | 0.353 | -2.02
15 | COc1ccc(CCNC(=O)[C@@]2(Sc3ccc(C)cc3)CC(=O)N(C(C)C)[C@@H]2c2ccc(CO)cc2)cc1 | 0.566 | 0.397 (inactive) | -0.39 | -0.124 | 0.7 | 0.239 | 0.0112 | -0.346 | -2.15 | -0.277
16 | C=CC[C@]1(C(=O)NCCCOC)N=C(c2ccc(OCCCO)cc2)O[C@H]1c1ccccc1 | 0.812 | -0.397 (inactive) | 0.0522 | -0.131 | 0.783 | 2.66 | 0.648 | 1.07 | -1.08 | 0.335
17 | CC(C)CNC(=O)[C@@H]1c2ccccc2C(=O)N(CC23CC4CC(CC(C4)C2)C3)[C@H]1c1ccc(CO)cc1 | 0.486 | 0.642 (inactive) | -0.004 | -0.14 | 0.132 | 1.74 | 0.0747 | 0.985 | -0.284 | 1.07
18 | O=C1NC(=O)C2C1C=CC(C(O)c1ccc(F)cc1)N2Nc1ccccn1 (stereo not given) | 0.691 | -0.531 (inactive) | -0.004 | -0.0771 | 0.831 | 2.77 | -0.393 | -0.288 | 0.317 | 0.356
19 | C=CC[C@@]12N=C(c3ccc(OCCCO)cc3)O[C@@H]1c1ccccc1N(Cc1ccccc1)C2=O | 0.0349 | 0.407 (inactive) | 0.405 | 0.14 | 0.463 | 3.15 | 0.532 | 1.3 | 1.43 | 1.02
20 | COc1ccc([Si](C)(C)[C@H]2[C@H](CCn3cc([C@H](O)c4ccccc4)nn3)O[C@@]3(C(=O)N(C)c4c(Br)cc(C)cc43)[C@@H]2C)cc1 | -0.628 | 1.94 (inactive) | -0.259 | -0.103 | -0.149 | -0.215 | -0.112 | 0.0516 | 0.182 | 0.005
21 | CC=CC(O)C1C=CC2C(=O)N(C)C(=O)C2N1NC(=O)OC(C)(C)C (stereo not given) | 1.03 | 0.397 (inactive) | 0.0687 | -0.173 | 0.774 | 0.439 | 0.826 | -0.0008 | 0.204 | 0.0815
22 | COCC1=C([C@H](O)CCc2ccccc2)[C@H](CO)n2c(=O)n(-c3ccccc3)c(=O)n2C1 | -0.442 | 0.0423 (inactive) | -0.0014 | -0.212 | -0.447 | -0.303 | -0.469 | -0.73 | 0.319 | 0.134
23 | COc1ccccc1CN1C(=O)c2ccccc2[C@@H](C(=O)NCCCN(C)C)[C@@H]1c1ccc(CO)cc1 | 0.303 | 0.0241 (inactive) | -0.2 | -0.152 | 0.733 | -0.171 | 0.323 | -2.03 | 0.288 | 0.343
24 | C=CCOC(=O)[C@H]1[C@@H]2C(=O)O[C@@H](c3ccccc3)[C@@H](c3ccccc3)N2[C@@H](c2ccc(OCCOC(=O)[C@@H]3C[C@@H]4C(=O)N[C@@H](Cc5ccccc5)C(=O)N4[C@@H]3c3ccc(O)cc3)cc2)[C@]12C(=O)Nc1ccccc12 | 0.527 | 0.129 (inactive) | 0.0382 | -0.181 | 0.67 | 1.74 | 0.509 | 1.3 | 1.11 | 1.16
25 | O=C1N(CCS(=O)(=O)c2ccccc2)c2ccccc2[C@@H]2OC(c3ccc(OCCCO)cc3)=N[C@]12CCS(=O)(=O)c1ccccc1 | 0.929 | 0.759 (inactive) | 0.0496 | 0.0684 | 0.503 | 2.8 | 1.21 | 1.29 | 1.1 | 1.15
26 | Cc1ccc(S(=O)(=O)N2[C@@H](c3ccccc3)C(C(=O)O)=CC[C@H]2c2ccc(C#N)cc2)cc1 | 1.04 | 0.661 (inactive) | -0.0647 | 0.0167 | 0.802 | 3.18 | 1.04 | 1.21 | -0.425 | 0.805
